PubChem BioAssay (NCATS)
Entries with a potency or affinity are not part of this list. Active and inactive are the calls of the source. No rule for the calls is given here.

Conditions: Ebola virus entry assay, green fluorescence channel
Also: 0% is about no effect.

SMILES	efficacy
Cc1ccc2c(Br)cc(Br)c(O)c2n1	99.5% (inactive)
O=C1NCCN1CCN1CCC(c2cn(-c3ccc(F)cc3)c3ccc(Cl)cc23)CC1	-279% (inactive)
CN(C)c1ccc(C(=C2C=CC(=[N+](C)C)C=C2)c2ccccc2)cc1	-236% (inactive)
CCC(C(=O)OCCOCCN(CC)CC)c1ccccc1 (configuration not stated)	61.4% (inactive)
CC(C)(C)C(=O)OCOC(=O)C1N2C(=O)CC2S(=O)(=O)C1(C)C (configuration not stated)	65.1% (inactive)
CC1(C)[C@H](C(=O)O)N2C(=O)C[C@H]2S1(=O)=O	90.1% (inactive)
CCCCCN=C(N)N/N=C/c1c[nH]c2ccc(OC)cc12	-150% (inactive)
C[C@]1(Cn2ccnn2)[C@H](C(=O)O)N2C(=O)C[C@H]2S1(=O)=O	-31% (inactive)
COc1cc(N)c(Cl)cc1C(=O)NC1CCN(Cc2ccccc2)CC1	43.1% (inactive)
CCNC(=O)N1CCN(CCCC(c2ccc(F)cc2)c2ccc(F)cc2)CC1	111% (inactive)
CCCCN1CCCC1C(=O)Nc1c(C)cc(C)cc1C (configuration not stated)	111% (inactive)
N[C@H](C(=O)O)[C@@H](O)c1ccc(O)c(O)c1	53.3% (inactive)
CN(C)CCOC(c1ccccc1)c1ccccc1	60.8% (inactive)
Cc1c(C)n(Cc2ccccc2)c2ccc(C(=O)OCCN(C)C)cc12	60.6% (inactive)
COc1cc(N)c(Cl)cc1C(=O)NC1CCN(CCCOc2ccc(F)cc2)CC1OC (configuration not stated)	45% (inactive)
Nc1c2ccccc2nc2ccccc12	59% (inactive)
COC(=O)C1=C(C)NC(C)=C(C(=O)OC(C)(C)CN(C)CCC(c2ccccc2)c2ccccc2)C1c1cccc([N+](=O)[O-])c1 (configuration not stated)	39.5% (inactive)
